Among the data in PubChem BioAssay are composite z-score and z-score values, retold here.

Test [1] has as its system PRMT1 (protein arginine N-methyltransferase 1). Briefly: small molecules binding arginine methyltransferase PRMT1 – biochemical, small-molecule microarray, 635 nm fluorescence, primary screen (AID 1088).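 Also: binding of Prmt1 protein to compounds spotted on small-molecule microarray slides.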 Conditions: higher = more signal.
A short description of test [2]: growth effects on S. cerevisiae YJM789 – YJM789 clinical isolate, OD600, 24 h, basal, primary screen (AID 1089).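 Also: growth of clinical yeast isolate S. cerevisiae YJM 789 seeded 1000 cells per well; test concentration not given here.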 Conditions: higher = more signal, called active from +8 up or from −8 down.
Test [3] is described as follows: S. pombe growth modifiers, basal conditions – strain 972, OD600, 24 h, no modulator, primary screen (AID 1090).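 Also: basal condition with compound alone and no growth modifier present; test concentration not given here.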 As to conditions: S. pombe 972 growth, higher = more signal, called active from +8 up or from −8 down.
Test [4] in a line: budding yeast growth modifiers under rapamycin – strain BY4716, OD600, 96 h, primary screen (AID 1091). Also: test concentration not given here. As to conditions: S. cerevisiae BY4716 + rapamycin, higher = more signal, called active from +8 up or from −8 down.
The target in test [5] is Torsin-1A-interacting protein 2 (Homo sapiens) (UniProt Q8NFQ8). The experiment in a line: small molecules binding lysate-expressed LULL1 – cell lysate, human LULL1 lysate, 635/667 nm fluorescence, primary screen (AID 1092).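 Also: probe is lysate of COS7 cells overexpressing human LULL1; score merges per-feature 667 nm fluorescence with signal-to-noise.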 As to conditions: small-molecule microarray, hLULL1 lysate binding, 635 nm fluorescence; higher = more signal.
Test [6] in a line: optical density change of DRC41 E. coli – strain DRC41, OD650, 24 h, E. coli filamentation project, primary screen (AID 1093).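 Also: MC1000 strain lacking acrAB efflux and sulA so SOS filamentation is blocked; test concentration not given here.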 Conditions: E. coli DRC41 growth, higher = more signal, called active from +8 up or from −8 down.
Test [7] is described as follows: probe aLefty2 binding to arrayed compounds – biochemical, biotinylated probe, 635/667 nm fluorescence, primary screen (AID 1094).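 Also: score merges spot fluorescence near 667 nm with spot signal-to-noise ratio.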 As to conditions: small-molecule microarray, higher = more signal.
Test [8] relates to Noggin (protein binding on small-molecule microarray). Briefly: small molecules binding Noggin protein – biochemical, 635/667 nm fluorescence, primary screen (AID 1095).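 Also: score merges 667 nm feature fluorescence with signal to noise over triplicate slides.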 As to conditions: 635 nm fluorescence, higher = more signal.
The target of test [9] is Neurogenic locus notch homolog protein 3 (Homo sapiens) (UniProt Q9UM47). The experiment in a line: small molecules binding NOTCH3 protein – biochemical, 635/667 nm fluorescence, primary screen (AID 1096). As to conditions: small-molecule microarray, 635 nm fluorescence, higher = more signal.
The nature of test [10]: probe aEGFR binding to arrayed compounds – biochemical, biotinylated probe, 635/667 nm fluorescence, primary screen (AID 1097).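 Also: probe is a biotinylated anti-EGFR antibody binding compounds printed on slides; score combines fluorescence near 667 nm and signal to noise of each spot.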 As to conditions: small-molecule microarray, higher = more signal.
The test system of test [11] is Plasmodium falciparum Sir2 (PF13_0152, Sir2A). The experiment in a line: Plasmodium falciparum Sir2A binding compounds – biochemical, small-molecule microarray, 635 nm fluorescence, primary screen (AID 1098).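 Also: score merges spot fluorescence intensity with its signal-to-noise ratio.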 Conditions: fluorescence 635 nm, higher = more signal.
A short description of test [12]: probe aDKK1 binding to arrayed compounds – biochemical, biotinylated probe, 635/667 nm fluorescence, primary screen (AID 1099).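 Also: score merges 667nm spot fluorescence with signal to noise across triplicate slides; reference of the scale not given here.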 Conditions: small-molecule microarray, higher = more signal.
Test [13] is described as follows: probe aCHRDL2 binding to arrayed compounds – biochemical, biotinylated probe, 635/667 nm fluorescence, primary screen (AID 1100). As to conditions: small-molecule microarray, higher = more signal.
The nature of test [14]: change in splice reporter luminescence, either direction, cell-based, HEK293, spliceosome inhibition project, primary screen (AID 1101).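 Also: HEK293 cells carrying a splicing-competent luciferase reporter gene; test concentration not given here.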 As to conditions: HEK293 splicing luciferase reporter, 24 h, higher = more signal, called active from +8 up or from −8 down.
Test [15] concerns the target Fibroblast growth factor 10 (Homo sapiens) (UniProt O15520). The experiment in a line: compounds binding fibroblast growth factor 10 – biochemical, small-molecule microarray, 635 nm fluorescence, primary screen (AID 1102). Conditions: FGF10 binding, fluorescence 635 nm, higher = more signal.
Test [16] deals with glycogen synthase kinase-3 (GSK3A per assay name; protocol says GSK3B). Briefly: compounds binding glycogen synthase kinase-3 – biochemical, small-molecule microarray, 635 nm fluorescence, GSK3A, primary screen (AID 1103). Also: the record names both GSK3A and GSK3B. Conditions: fluorescence 635 nm, higher = more signal.
Test [17] concerns the target Epidermal growth factor receptor (Homo sapiens) (UniProt P00533). Briefly: compounds binding epidermal growth factor receptor – biochemical, small-molecule microarray, 635 nm fluorescence, primary screen (AID 1104).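 Also: score merges 667 nm emission intensity with spot signal to noise over triplicate slides.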 Conditions: EGFR binding, higher = more signal.
In test [18] the target is Follistatin-related protein 3 (Homo sapiens) (UniProt O95633). Briefly: compounds binding follistatin-related protein 3 – biochemical, small-molecule microarray, 635 nm fluorescence, primary screen (AID 1105).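 Also: score merges emission near 667 nm and signal to noise per printed spot across three slides.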 Conditions: FSTL3 binding, higher = more signal.
The target of test [19] is Dickkopf-related protein 1 (Homo sapiens) (UniProt O94907). The experiment in a line: small molecules binding DKK1 protein – biochemical, small-molecule microarray, 635 nm fluorescence scan, primary screen (AID 1106).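 Also: score merges emission near 667 nm with signal to noise over three replicate slides.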 Conditions: higher = more signal.
Test [20] concerns Inhibin beta A chain (activin A). Briefly: small molecules binding activin A – biochemical, small-molecule microarray, 635 nm fluorescence scan, primary screen (AID 1107).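 Also: mouse activin A protein probed at 4.33 µg/mL on printed slides; score merges bound-protein fluorescence near 667 nm with spot signal-to-noise.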 As to conditions: INHBA, higher = more signal.

Active and inactive are the calls of the source.

Neurogenic locus notch homolog protein 3 (Homo sapiens), sequence (Q9UM47 whole entry, looked up): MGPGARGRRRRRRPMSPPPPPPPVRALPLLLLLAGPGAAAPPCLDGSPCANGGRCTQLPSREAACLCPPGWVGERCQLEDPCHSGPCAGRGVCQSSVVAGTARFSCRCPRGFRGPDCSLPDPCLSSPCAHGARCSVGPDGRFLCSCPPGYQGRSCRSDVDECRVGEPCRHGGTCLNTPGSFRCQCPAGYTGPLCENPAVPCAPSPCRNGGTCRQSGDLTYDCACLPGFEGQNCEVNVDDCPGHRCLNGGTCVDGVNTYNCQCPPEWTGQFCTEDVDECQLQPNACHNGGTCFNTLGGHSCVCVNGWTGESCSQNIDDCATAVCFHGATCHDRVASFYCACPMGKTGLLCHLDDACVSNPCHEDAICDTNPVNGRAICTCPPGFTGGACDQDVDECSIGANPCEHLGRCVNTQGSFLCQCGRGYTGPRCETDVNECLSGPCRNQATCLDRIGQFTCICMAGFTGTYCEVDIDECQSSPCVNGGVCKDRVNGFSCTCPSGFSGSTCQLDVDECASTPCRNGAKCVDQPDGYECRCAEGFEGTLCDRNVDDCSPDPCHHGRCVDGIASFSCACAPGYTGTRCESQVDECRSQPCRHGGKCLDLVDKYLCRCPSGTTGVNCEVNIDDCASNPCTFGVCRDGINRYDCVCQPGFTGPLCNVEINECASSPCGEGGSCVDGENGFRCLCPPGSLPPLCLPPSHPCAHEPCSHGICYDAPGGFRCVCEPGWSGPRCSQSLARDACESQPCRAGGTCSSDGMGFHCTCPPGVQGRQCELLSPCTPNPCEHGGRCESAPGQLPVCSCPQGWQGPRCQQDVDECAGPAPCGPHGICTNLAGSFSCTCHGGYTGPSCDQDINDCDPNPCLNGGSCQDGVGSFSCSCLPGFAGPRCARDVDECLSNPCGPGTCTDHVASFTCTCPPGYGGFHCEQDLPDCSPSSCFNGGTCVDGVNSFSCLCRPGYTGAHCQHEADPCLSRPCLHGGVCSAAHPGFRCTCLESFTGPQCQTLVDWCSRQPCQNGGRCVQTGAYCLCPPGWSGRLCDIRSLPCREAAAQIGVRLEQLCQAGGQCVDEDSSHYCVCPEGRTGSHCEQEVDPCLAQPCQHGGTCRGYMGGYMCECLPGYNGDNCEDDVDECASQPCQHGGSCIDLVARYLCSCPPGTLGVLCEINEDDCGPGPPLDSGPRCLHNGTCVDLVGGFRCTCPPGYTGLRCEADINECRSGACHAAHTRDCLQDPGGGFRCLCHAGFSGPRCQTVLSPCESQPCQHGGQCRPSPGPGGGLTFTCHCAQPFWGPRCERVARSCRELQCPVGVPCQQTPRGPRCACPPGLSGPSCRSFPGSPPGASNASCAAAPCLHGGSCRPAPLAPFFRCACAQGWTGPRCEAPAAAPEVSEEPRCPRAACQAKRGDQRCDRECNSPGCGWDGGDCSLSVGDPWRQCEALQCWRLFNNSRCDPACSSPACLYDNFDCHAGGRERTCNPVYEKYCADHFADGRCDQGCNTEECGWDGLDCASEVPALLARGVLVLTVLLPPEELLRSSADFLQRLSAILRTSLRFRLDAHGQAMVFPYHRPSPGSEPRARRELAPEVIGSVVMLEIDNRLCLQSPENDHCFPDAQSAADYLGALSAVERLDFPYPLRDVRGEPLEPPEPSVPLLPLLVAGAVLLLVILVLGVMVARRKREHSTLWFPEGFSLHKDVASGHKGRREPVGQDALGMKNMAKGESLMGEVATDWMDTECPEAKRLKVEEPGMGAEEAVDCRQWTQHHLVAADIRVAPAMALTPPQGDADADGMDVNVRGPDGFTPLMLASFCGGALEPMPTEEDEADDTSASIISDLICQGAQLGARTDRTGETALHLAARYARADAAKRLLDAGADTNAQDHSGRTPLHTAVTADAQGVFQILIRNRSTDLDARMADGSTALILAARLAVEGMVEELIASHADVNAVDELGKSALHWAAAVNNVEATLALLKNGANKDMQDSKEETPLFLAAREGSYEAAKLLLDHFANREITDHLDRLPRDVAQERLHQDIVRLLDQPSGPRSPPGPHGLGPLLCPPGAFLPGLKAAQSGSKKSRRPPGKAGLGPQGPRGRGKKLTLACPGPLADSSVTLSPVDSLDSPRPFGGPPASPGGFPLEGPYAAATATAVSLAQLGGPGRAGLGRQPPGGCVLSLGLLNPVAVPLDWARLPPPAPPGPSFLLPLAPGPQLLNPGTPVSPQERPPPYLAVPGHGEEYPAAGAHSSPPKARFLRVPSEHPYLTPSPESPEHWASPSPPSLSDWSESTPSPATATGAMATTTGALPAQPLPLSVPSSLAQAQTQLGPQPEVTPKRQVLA
Dickkopf-related protein 1 (Homo sapiens), sequence (O94907 whole entry, looked up): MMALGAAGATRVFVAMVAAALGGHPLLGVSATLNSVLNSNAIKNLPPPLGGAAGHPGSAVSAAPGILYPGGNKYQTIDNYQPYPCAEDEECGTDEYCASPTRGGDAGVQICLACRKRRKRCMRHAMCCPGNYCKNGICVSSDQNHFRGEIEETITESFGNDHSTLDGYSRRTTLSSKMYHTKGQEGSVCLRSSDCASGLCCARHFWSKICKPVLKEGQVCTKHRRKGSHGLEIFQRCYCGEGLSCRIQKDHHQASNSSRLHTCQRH
Follistatin-related protein 3 (Homo sapiens), sequence (O95633 whole entry, looked up): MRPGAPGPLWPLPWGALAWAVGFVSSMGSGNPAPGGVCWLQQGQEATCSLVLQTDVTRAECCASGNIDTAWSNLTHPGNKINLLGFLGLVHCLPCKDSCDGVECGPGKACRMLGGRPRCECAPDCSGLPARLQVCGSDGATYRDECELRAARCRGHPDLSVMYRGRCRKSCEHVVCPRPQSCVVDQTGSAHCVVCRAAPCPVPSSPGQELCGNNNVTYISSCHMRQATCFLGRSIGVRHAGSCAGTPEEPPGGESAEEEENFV
Torsin-1A-interacting protein 2 (Homo sapiens), sequence (Q8NFQ8 whole entry, looked up): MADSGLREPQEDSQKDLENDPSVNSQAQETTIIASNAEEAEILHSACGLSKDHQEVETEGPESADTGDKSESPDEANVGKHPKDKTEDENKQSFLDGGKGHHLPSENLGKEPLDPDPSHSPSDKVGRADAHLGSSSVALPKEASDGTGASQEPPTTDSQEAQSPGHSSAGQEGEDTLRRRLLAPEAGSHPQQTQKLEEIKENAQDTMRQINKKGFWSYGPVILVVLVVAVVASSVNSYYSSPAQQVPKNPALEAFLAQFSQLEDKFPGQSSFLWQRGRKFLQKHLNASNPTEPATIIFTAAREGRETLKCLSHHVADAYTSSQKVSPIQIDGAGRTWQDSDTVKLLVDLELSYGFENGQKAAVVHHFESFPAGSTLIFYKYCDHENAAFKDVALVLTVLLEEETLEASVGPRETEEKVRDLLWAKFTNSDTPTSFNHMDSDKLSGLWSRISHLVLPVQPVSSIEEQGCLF
Epidermal growth factor receptor (Homo sapiens), sequence (P00533 whole entry, looked up): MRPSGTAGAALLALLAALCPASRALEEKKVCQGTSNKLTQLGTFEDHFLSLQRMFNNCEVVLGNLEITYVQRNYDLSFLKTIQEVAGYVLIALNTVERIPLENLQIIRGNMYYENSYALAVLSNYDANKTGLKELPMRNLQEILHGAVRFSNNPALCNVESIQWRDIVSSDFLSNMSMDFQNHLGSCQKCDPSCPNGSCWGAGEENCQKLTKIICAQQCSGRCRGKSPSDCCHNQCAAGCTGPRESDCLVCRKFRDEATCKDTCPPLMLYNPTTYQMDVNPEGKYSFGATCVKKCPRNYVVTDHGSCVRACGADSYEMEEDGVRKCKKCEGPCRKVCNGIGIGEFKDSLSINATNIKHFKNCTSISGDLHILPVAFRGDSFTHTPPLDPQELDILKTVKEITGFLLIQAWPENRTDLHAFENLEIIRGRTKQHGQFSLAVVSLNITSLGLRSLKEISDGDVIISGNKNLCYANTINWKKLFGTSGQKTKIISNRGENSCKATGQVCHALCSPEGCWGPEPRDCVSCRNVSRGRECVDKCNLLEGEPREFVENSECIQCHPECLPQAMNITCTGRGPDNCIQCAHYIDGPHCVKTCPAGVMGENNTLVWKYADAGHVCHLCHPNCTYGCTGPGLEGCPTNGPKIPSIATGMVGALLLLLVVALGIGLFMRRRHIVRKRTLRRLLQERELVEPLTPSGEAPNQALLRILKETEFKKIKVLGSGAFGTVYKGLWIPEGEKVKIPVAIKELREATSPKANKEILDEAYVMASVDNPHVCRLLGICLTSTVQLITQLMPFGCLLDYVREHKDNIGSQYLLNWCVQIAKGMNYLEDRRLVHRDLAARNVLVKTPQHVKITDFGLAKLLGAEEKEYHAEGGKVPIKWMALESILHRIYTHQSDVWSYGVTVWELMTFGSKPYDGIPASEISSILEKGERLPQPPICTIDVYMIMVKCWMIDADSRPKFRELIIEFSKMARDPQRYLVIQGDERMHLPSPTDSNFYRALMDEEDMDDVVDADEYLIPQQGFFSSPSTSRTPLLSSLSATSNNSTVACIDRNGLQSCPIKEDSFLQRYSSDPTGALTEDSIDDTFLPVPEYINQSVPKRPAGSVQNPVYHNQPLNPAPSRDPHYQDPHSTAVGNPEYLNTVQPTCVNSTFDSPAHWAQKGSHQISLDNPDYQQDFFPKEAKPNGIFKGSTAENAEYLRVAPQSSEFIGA
Fibroblast growth factor 10 (Homo sapiens), sequence (O15520 whole entry, looked up): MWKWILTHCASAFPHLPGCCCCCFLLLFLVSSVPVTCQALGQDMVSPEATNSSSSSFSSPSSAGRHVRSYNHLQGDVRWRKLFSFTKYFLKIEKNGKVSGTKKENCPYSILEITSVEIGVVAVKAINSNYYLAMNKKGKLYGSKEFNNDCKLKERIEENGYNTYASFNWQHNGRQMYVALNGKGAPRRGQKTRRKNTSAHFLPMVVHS

As to `CSCC[C@@H]1NC(=O)CC=C[C@@H](C)COC(=O)[C@H](CCSC)NC(=O)CC=C[C@@H](C)COC1=O`, the composite z-score in test [1] was -0.153; in [5], -0.452; in [7], -0.137; in test [8] it was 0.877; in test [9], -0.35; in test [10], -0.128. Besides, the composite z-score in [11] was -0.191; in [12], -0.396; in test [13], -0.607; in test [15] it was 0.435; in [16], 0.0287; in [17] it was 0.434. The results for the composite z-score in test [18], in test [19] and in test [20] were 0.678, 1.12 and -0.149, respectively. Moreover, the z-score in test [2] was -0.981 (inactive); in test [3], -1.12 (inactive); in test [4] it was -1.03 (inactive); in test [6] it was -0.566 (inactive); in test [14], -1.02 (inactive).
For the compound `COc1cc(Cc2cc3c(c(CCc4ccccc4)n2)[Si](C(C)C)(C(C)C)OC3)cc(OC)c1OC`, the composite z-score in test [1] is 0.735; in test [5], -0.244; in test [7], -0.184; in test [8] it was 0.684; in [9] it was 0.483; in [10], 0.286. Also, the composite z-score in test [11] is -0.132; in test [12], -0.106; in test [13] it was -0.471; in [15], 0.367; in test [16], -0.034; in test [17], 0.0831. For the same compound, the composite z-score in test [18] came out at 0.499; in [19] it was 0.164; in test [20], 0.679. Further, the z-score in test [2] was 0.238 (inactive); in test [3], -0.226 (inactive); in test [4] it was 0.0563 (inactive); in [6], -1.02 (inactive); in test [14], -0.212 (inactive).
As for `CC(C)[Si](OCCCNS(=O)(=O)c1ccc(Br)cc1)(C(C)C)C(C)C`, the composite z-score in test [1] is 0.807; in test [5], 0.716; in test [7] it was 0.0278; in test [8], 0.578; in [9] it was 1.11; in [10] it was 0.0298. For the same compound, the composite z-score stood at 0.373 in [11]; 0.526 in [12]; 0.0951 in test [13]; 0.831 in [15]; 1.18 in [16]; 0.742 in [17]. Further, the composite z-score in test [18] is 0.753; in test [19] it was 0.673; in test [20] it was -0.415. The z-score was -4.21 (inactive) in test [2]; -3.02 (inactive) in test [3]; -1.86 (inactive) in [4]; 3.1 (inactive) in test [6]; -0.619 (inactive) in test [14].
As for `COc1ccc([Si](C)(C)[C@H]2[C@H](CC(=O)N3Cc4ccccc4C[C@H]3CO)O[C@@]3(C(=O)N(Cc4cccc(N5CCOC5=O)c4)c4ccccc43)[C@@H]2C)cc1`, the composite z-score in [1] was 1.34; in test [5], 0.662; in [7], 0.0939; in test [8] it was 1.22; in test [9], 0.932; in test [10] it was -0.0169. For the same compound, the composite z-score in test [11] was 1.1; in test [12], -0.158; in test [13] it was 0.0765; in test [15] it was 0.701; in test [16], 0.461; in test [17] it was 1.13. Further, the composite z-score in test [18] came out at 1.24; in test [19] it was 1; in [20], 0.923. Besides, the z-score in test [2] is -0.541 (inactive); in [3], 0.319 (inactive); in test [4], 0.18 (inactive); in [6] it was 1.4 (inactive); in [14] it was -1.07 (inactive).
`CC(=O)Nc1ccc([C@H]2[C@H](C)CC[C@H]3C(=O)N4[C@@H](CC[C@@H](C)[C@@H]4c4ccc(NC(C)=O)cc4)C(=O)N32)cc1`: the composite z-score is 1.53 in test [1]; 1.63 in test [5]; -0.185 in test [7]; 0.651 in test [8]; 0.897 in [9]; 0.107 in [10]. The composite z-score is 0.75 in [11]; 0.368 in test [12]; -0.286 in test [13]; 1 in [15]; 1.17 in [16]; 0.168 in [17]. Moreover, the composite z-score in test [18] is 0.845; in [19], 0.759; in [20], 0.213. Also, the z-score in test [2] was 0.817 (inactive); in test [3], -0.789 (inactive); in test [4], -0.145 (inactive); in [6], 0.987 (inactive); in test [14] it was 0.209 (inactive).
